The values below come from article PMC7862700, “An all-to-all approach to the identification of sequence-specific readers for epigenetic DNA modifications on cytosine”.

Assay in all cases: DAPPL (digital affinity profiling via proximity ligation, sequencing); 10 mM Tris-HCl pH 7.5, 50 mM NaCl, 1 mM DTT, 4% glycerol, room temperature, 30 min; GST-TFs on glutathione beads, 16-mer random dsDNA library, 0.1% formaldehyde crosslink after washing; high values mean tight binding
One experiment addresses T1, FEV (Homo sapiens, UniProt Q99581 1-238).
T1 sequence: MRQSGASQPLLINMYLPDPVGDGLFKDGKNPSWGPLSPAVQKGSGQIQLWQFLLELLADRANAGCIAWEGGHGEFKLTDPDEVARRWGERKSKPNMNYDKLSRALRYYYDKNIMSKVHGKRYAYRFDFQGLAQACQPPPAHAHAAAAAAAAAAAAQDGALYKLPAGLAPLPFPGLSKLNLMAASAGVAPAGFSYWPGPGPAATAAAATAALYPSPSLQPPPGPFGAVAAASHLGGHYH
Conditions: protein: recombinant; tags: N-terminal GST; dsDNA, one strand shown. The method, boiled down:
(§1)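 Yeast served to express human transcription factors as GST fusions, which were then captured on glutathione beads and labelled with DNA barcodes. Pooled with a tag-only sample, they were incubated with 200 nmole of a 16-mer random double-stranded DNA library for 30 min at room temperature in Tris/NaCl/DTT/glycerol buffer, washed, crosslinked with 0.1% formaldehyde, ligated by proximity, amplified by PCR and sequenced. Dividing each hexamer's read frequency for a factor by its frequency for the tag-only sample gives the binding signal.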

The target in the next experiment is ETV5 (Homo sapiens, UniProt P41161 1-510). The following applies: protein: recombinant; tags: N-terminal GST; dsDNA, one strand shown. The method, boiled down:
as §1

A further experiment addresses HSF1 (Homo sapiens, UniProt Q00613 1-529). Conditions: protein: recombinant; tags: N-terminal GST; chain copies: 3; dsDNA, one strand shown. The procedure, abridged:
as §1

The next experiment addresses T2, SPIC (Homo sapiens, UniProt Q8N5J4 1-248).
T2 sequence: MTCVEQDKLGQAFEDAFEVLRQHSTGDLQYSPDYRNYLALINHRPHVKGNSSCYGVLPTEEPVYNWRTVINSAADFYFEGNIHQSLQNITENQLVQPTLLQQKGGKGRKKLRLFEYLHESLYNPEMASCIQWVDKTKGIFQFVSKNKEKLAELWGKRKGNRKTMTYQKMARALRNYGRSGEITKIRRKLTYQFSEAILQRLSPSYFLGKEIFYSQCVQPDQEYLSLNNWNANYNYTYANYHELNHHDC
The following applies: protein: recombinant; tags: N-terminal GST; dsDNA, one strand shown. The procedure, abridged: as §1

The target in another experiment is ELF4 (Homo sapiens, UniProt Q99607 1-663). The following applies: protein: recombinant; tags: N-terminal GST; dsDNA, one strand shown. The method, boiled down:
as §1

In another experiment the target is T3, ELK4 (Homo sapiens, UniProt P28324-2 1-405).
T3 sequence: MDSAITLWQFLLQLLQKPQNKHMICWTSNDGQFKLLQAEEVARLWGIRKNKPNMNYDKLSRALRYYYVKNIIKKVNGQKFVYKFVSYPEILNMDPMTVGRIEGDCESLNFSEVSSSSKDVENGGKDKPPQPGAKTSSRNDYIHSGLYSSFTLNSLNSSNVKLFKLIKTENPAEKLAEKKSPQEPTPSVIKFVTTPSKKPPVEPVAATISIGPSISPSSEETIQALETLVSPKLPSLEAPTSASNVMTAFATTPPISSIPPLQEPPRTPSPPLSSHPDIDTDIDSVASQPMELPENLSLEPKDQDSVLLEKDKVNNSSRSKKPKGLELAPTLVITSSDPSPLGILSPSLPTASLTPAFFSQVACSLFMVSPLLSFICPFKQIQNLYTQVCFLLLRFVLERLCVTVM
The following applies: protein: recombinant; tags: N-terminal GST; dsDNA, one strand shown. The procedure, abridged: as §1

In a further experiment the target is T4, ETV2 (Homo sapiens, UniProt O00321 1-342).
T4 sequence: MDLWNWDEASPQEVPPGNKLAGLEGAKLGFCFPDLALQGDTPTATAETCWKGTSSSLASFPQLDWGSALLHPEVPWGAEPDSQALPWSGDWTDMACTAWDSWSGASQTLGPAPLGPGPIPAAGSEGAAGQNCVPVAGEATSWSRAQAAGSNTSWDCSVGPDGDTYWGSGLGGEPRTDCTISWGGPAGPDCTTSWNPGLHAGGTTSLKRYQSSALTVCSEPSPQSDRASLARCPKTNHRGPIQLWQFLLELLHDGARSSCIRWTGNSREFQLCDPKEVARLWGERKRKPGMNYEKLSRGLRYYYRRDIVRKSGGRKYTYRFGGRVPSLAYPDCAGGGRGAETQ
The following applies: protein: recombinant; tags: N-terminal GST; dsDNA, one strand shown. The method, boiled down:
as §1

Another experiment concerns the target T5, ELF3 (Homo sapiens, UniProt P78545 1-371).
T5 sequence: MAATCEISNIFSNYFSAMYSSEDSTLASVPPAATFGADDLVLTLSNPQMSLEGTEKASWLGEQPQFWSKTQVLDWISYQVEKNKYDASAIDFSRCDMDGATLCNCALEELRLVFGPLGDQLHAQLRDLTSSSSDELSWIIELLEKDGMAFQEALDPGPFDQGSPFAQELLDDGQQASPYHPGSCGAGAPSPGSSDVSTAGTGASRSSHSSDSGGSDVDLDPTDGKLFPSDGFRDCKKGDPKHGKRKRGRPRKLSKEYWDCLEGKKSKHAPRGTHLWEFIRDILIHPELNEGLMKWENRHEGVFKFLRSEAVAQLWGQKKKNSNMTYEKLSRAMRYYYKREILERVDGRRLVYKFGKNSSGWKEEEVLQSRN
The following applies: protein: recombinant; tags: N-terminal GST; dsDNA, one strand shown. The method, boiled down:
as §1

The next experiment addresses CRX (Homo sapiens, UniProt O43186 1-299). The following applies: protein: recombinant; tags: N-terminal GST; dsDNA, one strand shown. The method, boiled down:
as §1

The target of the next experiment is ETV1 (Homo sapiens, UniProt P50549 1-477). The following applies: protein: recombinant; tags: N-terminal GST; dsDNA, one strand shown. The method, boiled down: as §1
Sequence of ETV1 (P50549 whole entry): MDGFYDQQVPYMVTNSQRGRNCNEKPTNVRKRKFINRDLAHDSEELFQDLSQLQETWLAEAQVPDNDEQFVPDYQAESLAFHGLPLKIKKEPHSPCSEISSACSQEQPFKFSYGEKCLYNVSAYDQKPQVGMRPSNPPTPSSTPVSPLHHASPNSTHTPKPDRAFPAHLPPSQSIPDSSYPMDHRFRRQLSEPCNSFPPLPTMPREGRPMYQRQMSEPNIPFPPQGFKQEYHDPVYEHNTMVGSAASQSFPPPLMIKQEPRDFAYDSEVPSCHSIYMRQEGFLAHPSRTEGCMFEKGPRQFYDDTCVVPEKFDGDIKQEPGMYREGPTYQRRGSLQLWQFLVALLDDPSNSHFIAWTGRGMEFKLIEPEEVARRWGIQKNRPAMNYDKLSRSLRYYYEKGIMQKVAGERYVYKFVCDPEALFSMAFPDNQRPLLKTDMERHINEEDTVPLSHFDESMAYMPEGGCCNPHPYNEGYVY

Sequence of CRX (O43186 whole entry): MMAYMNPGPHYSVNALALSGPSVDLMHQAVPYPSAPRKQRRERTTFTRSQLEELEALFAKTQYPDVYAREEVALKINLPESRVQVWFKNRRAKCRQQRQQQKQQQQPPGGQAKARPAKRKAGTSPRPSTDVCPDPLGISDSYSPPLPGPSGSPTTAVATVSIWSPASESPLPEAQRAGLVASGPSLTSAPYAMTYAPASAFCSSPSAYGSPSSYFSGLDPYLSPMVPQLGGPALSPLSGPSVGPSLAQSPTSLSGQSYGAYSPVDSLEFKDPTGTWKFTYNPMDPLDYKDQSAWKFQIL
Sequence of ELF4 (Q99607 whole entry): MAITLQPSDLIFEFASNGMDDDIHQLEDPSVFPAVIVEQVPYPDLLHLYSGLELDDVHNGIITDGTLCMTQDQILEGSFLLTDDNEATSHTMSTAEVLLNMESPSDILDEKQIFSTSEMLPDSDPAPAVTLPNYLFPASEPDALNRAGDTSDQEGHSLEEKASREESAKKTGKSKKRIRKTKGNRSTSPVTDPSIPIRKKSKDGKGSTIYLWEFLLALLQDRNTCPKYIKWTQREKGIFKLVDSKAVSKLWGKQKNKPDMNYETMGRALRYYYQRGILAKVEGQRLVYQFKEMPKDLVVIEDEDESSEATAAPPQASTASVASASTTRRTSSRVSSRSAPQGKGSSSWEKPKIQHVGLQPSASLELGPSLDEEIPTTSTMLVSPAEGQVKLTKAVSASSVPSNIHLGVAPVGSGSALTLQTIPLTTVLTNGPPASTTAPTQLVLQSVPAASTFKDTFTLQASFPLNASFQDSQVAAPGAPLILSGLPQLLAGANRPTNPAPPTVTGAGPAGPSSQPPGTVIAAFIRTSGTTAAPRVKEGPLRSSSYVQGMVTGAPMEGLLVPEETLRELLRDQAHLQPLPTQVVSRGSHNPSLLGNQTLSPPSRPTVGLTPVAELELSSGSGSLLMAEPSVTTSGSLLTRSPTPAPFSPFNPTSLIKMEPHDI
Sequence of HSF1 (Q00613 whole entry): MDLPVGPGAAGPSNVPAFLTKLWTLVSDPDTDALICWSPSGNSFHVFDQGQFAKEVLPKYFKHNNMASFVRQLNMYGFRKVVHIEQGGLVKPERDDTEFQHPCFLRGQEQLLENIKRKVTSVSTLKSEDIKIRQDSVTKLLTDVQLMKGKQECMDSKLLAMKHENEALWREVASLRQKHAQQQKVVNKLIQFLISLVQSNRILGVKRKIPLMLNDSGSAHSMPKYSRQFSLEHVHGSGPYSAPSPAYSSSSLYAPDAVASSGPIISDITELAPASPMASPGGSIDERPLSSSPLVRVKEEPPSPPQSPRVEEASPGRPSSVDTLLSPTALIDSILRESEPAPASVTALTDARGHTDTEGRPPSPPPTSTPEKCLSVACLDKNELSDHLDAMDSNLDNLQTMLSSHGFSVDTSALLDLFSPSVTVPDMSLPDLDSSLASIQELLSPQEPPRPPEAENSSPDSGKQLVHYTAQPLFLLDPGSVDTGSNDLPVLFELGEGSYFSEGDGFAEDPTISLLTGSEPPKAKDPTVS
Sequence of ETV5 (P41161 whole entry): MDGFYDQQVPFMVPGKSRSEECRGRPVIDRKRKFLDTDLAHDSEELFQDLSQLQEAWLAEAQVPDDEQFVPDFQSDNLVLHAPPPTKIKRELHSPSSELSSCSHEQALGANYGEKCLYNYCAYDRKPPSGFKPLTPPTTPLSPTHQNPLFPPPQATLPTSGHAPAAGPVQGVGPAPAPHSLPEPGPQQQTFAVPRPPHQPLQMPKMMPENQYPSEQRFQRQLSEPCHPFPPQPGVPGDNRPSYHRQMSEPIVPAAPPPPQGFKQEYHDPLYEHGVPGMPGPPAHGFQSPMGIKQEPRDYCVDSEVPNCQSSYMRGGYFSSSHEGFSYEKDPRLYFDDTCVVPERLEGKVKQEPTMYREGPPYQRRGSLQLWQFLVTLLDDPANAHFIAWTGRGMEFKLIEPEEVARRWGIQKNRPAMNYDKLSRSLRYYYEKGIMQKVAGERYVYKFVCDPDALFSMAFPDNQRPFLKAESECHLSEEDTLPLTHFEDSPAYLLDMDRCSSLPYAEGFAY

As to ATGCGA, the binding signal with FEV was 1.17 fold enrichment (6-mer frequency, TF over GST control); in the experiment with ETV5, 1.17 fold enrichment (6-mer frequency, TF over GST control); with HSF1, 1.22 fold enrichment (6-mer frequency, TF over GST control); in the experiment with SPIC it was 1.26 fold enrichment (6-mer frequency, TF over GST control); in the experiment with ELF4 it was 1.29 fold enrichment (6-mer frequency, TF over GST control); with ELK4 it was 1.33 fold enrichment (6-mer frequency, TF over GST control). The binding signal with ETV2 was 1.34 fold enrichment (6-mer frequency, TF over GST control); with ELF3, 1.31 fold enrichment (6-mer frequency, TF over GST control); with CRX it was 1.27 fold enrichment (6-mer frequency, TF over GST control); with ETV1 it was 1.16 fold enrichment (6-mer frequency, TF over GST control).

With ACGATT, the binding signal was 1.28 fold enrichment (6-mer frequency, TF over GST control) in the experiment with FEV; 1.36 fold enrichment (6-mer frequency, TF over GST control) with ETV5; 1.69 fold enrichment (6-mer frequency, TF over GST control) in the experiment with HSF1; 1.39 fold enrichment (6-mer frequency, TF over GST control) with SPIC; 1.39 fold enrichment (6-mer frequency, TF over GST control) in the experiment with ELF4; 1.43 fold enrichment (6-mer frequency, TF over GST control) in the experiment with ELK4. For the same sequence, the binding signal with ETV2 was 1.24 fold enrichment (6-mer frequency, TF over GST control); in the experiment with ELF3 it was 1.31 fold enrichment (6-mer frequency, TF over GST control); with CRX, 1.99 fold enrichment (6-mer frequency, TF over GST control); with ETV1 it was 1.31 fold enrichment (6-mer frequency, TF over GST control).

As to TGCTAG, the binding signal with FEV was 1.15 fold enrichment (6-mer frequency, TF over GST control); with ETV5 it was 1.3 fold enrichment (6-mer frequency, TF over GST control); with HSF1, 1.94 fold enrichment (6-mer frequency, TF over GST control); in the experiment with SPIC, 1.17 fold enrichment (6-mer frequency, TF over GST control); with ELF4, 1.19 fold enrichment (6-mer frequency, TF over GST control); in the experiment with ELK4, 1.26 fold enrichment (6-mer frequency, TF over GST control). Further, the binding signal was 1.01 fold enrichment (6-mer frequency, TF over GST control) in the experiment with ETV2; 1.34 fold enrichment (6-mer frequency, TF over GST control) with ELF3; 1.21 fold enrichment (6-mer frequency, TF over GST control) with CRX; 1.17 fold enrichment (6-mer frequency, TF over GST control) in the experiment with ETV1.

Consider TCGACC, for which the binding signal in the experiment with FEV was 1.32 fold enrichment (6-mer frequency, TF over GST control); in the experiment with ETV5, 1.27 fold enrichment (6-mer frequency, TF over GST control); with HSF1 it was 1.23 fold enrichment (6-mer frequency, TF over GST control); with SPIC, 1.17 fold enrichment (6-mer frequency, TF over GST control); in the experiment with ELF4, 1.39 fold enrichment (6-mer frequency, TF over GST control); with ELK4, 1.11 fold enrichment (6-mer frequency, TF over GST control). Moreover, the binding signal is 1.35 fold enrichment (6-mer frequency, TF over GST control) with ETV2; 1.23 fold enrichment (6-mer frequency, TF over GST control) with ELF3; 1.11 fold enrichment (6-mer frequency, TF over GST control) with CRX; 1.25 fold enrichment (6-mer frequency, TF over GST control) with ETV1.

For TGGCCT, the binding signal was 1.54 fold enrichment (6-mer frequency, TF over GST control) with FEV; 1.4 fold enrichment (6-mer frequency, TF over GST control) with ETV5; 1.32 fold enrichment (6-mer frequency, TF over GST control) with HSF1; 1.26 fold enrichment (6-mer frequency, TF over GST control) in the experiment with SPIC; 1.51 fold enrichment (6-mer frequency, TF over GST control) with ELF4; 1.53 fold enrichment (6-mer frequency, TF over GST control) with ELK4. For the same sequence, the binding signal with ETV2 was 1.46 fold enrichment (6-mer frequency, TF over GST control); with ELF3, 1.47 fold enrichment (6-mer frequency, TF over GST control); with CRX, 1.31 fold enrichment (6-mer frequency, TF over GST control); with ETV1 it was 1.27 fold enrichment (6-mer frequency, TF over GST control).

For TAAGAT, the binding signal with FEV was 1.15 fold enrichment (6-mer frequency, TF over GST control); with ETV5 it was 1.13 fold enrichment (6-mer frequency, TF over GST control); in the experiment with HSF1 it was 1.76 fold enrichment (6-mer frequency, TF over GST control); with SPIC it was 1.25 fold enrichment (6-mer frequency, TF over GST control); in the experiment with ELF4 it was 1.21 fold enrichment (6-mer frequency, TF over GST control); in the experiment with ELK4, 1.29 fold enrichment (6-mer frequency, TF over GST control). The binding signal with ETV2 is 1.31 fold enrichment (6-mer frequency, TF over GST control); with ELF3 it was 1.3 fold enrichment (6-mer frequency, TF over GST control); in the experiment with CRX, 2.49 fold enrichment (6-mer frequency, TF over GST control); in the experiment with ETV1 it was 1.28 fold enrichment (6-mer frequency, TF over GST control).

Take AAAAGC: the binding signal is 1.21 fold enrichment (6-mer frequency, TF over GST control) in the experiment with FEV; 1.29 fold enrichment (6-mer frequency, TF over GST control) with ETV5; 1.3 fold enrichment (6-mer frequency, TF over GST control) with HSF1; 1.2 fold enrichment (6-mer frequency, TF over GST control) in the experiment with SPIC; 1.17 fold enrichment (6-mer frequency, TF over GST control) with ELF4; 1.3 fold enrichment (6-mer frequency, TF over GST control) with ELK4. Also, the binding signal in the experiment with ETV2 was 1.28 fold enrichment (6-mer frequency, TF over GST control); with ELF3, 1.22 fold enrichment (6-mer frequency, TF over GST control); in the experiment with CRX, 1.43 fold enrichment (6-mer frequency, TF over GST control); with ETV1, 1.19 fold enrichment (6-mer frequency, TF over GST control).
